CHO-K1 Ca antag – counter-screen for M1 antagonists: effect in parental CHO-K1 cells; ATP-induced calcium, Fluo-8 fluorescence; inhibition, % at 3 µM; 360,000 compounds, 0.6% hits;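 active = inhibition above a per-plate cutoff, the plate's mean sample inhibition plus 3 SD, cut at about 24% in these data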;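 also: 0% = DMSO plus EC80 ATP and 100% = DMSO alone without ATP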
TMEM16A inh – inhibitors of mouse TMEM16A calcium-activated chloride channel; Q8BHY3; HEK293 TMEM16A/YFP iodide influx fluorescence, ionomycin; normalized B-score (activity score, 25-100; higher = stronger inhibition) at 10 µM; 310,000 compounds, 1.2% hits; AID 588511;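 active = ratio plate-corrected score three or more library SD toward inhibition, starting fluorescence score within five deviations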;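 also: score derived from kinetic fluorescence span divided by baseline fluorescence per well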
ANO1 activ – activators or potentiators of mouse TMEM16A chloride channel | 340,000 compounds, 0.3% hits | B-score at 10 µM | HEK293 TMEM16A/YFP-H148Q/I152L, iodide quench fluorescence; stronger effect = lower value;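 active = fluorescence-ratio B-score plate-corrected deviation score at least 3 library SD below zero, with starting fluorescence score within 5 deviations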;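 also: channel opened by trigger with iodide after compound preincubation; score built on the fluorescence ratio of max minus min over baseline; more negative score means more quench and so TMEM16A activation or potentiation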
NTR1 agonist – activates human neurotensin receptor 1; 330,000 compounds, 0.17% hits; activation, % at 20 µM; AID 493036; NTR1-U2OS beta-arrestin-GFP spot imaging, agonist mode; P30989;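 active = activation at or above 40% of the spot to cytoplasm intensity ratio, with at least 20 cells analyzed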;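 also: 0% = DMSO without peptide and 100% = 100 nM NTR1 peptide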
M1 ag parental – counter-screen for M1 agonists: effect in parental CHO-K1 cells; Fluo-8 calcium fluorescence; scaled to maximal ATP response, vehicle zero; activation, % at 3 µM; 360,000 compounds, 0.48% hits; AID 602248; in the data active = activation above about 15%;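 also: untransfected CHO-K1 host cells lacking M1 receptor as counterscreen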
M1 PAM parental – M1 PAM counterscreen hit in parental CHO-K1 cells | ATP EC20, Fluo-8 calcium fluorescence; 0% at ATP EC20, 100% at ATP max | AID 602247 | 360,000 compounds, 0.02% hits | activation, % at 3 µM;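 active = activation above the run cutoff, the mean activation of all test compounds plus 3 SD, cut at about 40% in these data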;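 also: peak over basal fluorescence ratio in a 140 s read after ATP addition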
TMEM16A reconf – re-confirmation of mouse TMEM16A chloride channel inhibitors. AID 652189. shares compounds with TMEM16A inh. HEK293 TMEM16A/YFP-H148Q, iodide quench fluorescence; ionomycin added to raise cell calcium. inhibition, % at 10 µM. 2,300 compounds, 39% hits;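 active = mean duplicate percent inhibition, scaled so buffer wells are 0 and the reference blocker 100, over three buffer SD above buffer mean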
TMEM16A Ca cntr – calcium mobilization counter-screen hit for TMEM16A inhibitor series; shares compounds with TMEM16A inh; TMEM16A/YFP HEK293, Fluo4 calcium mobilization; calcium response (% of ionomycin), % at 10 µM; 2,300 compounds, 2% hits;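 active = duplicate-averaged calcium signal over 20% of the ionomycin maximum, relative to buffer baseline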;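 also: each well's signal is peak minus trough fluorescence divided by its pre-addition baseline; 0% = buffer wells and 100% = ionomycin wells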
Parental YFP cnt – parental YFP-HEK293 iodide quench counter-screen activity. shares compounds with TMEM16A inh. ionomycin. YFP ratio F(max-min)/F0 at 10 µM. 2,300 tested, under 10 active;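 active = yellow fluorescent protein signal ratio exceeding the buffer control mean by over 5 SD of those controls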;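 also: ratio is mean of duplicate wells from kinetic YFP trace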
ClC-1 inh – rat ClC-1 inhibition, TMEM16A specificity screen; CHO ClC-1-YFP, iodide influx fluorescence quench; iodide control reads 0, buffer control 100; shares compounds with TMEM16A inh; ratio percent, % at 10 µM; 2,300 tested, under 10 active;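 active = duplicate-mean ratio percent above the mean of iodide-only control wells, which defines zero, plus 5 of their SD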;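 also: higher percent means stronger block of ClC-1 iodide influx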
The depositor's hits bear a star. A selection: hits, their analogues and other compounds. The true share with any hit is near 2.2%.

Cc1ccc(S(=O)(=O)N2C[C@H]3C(=O)C[C@@H]4C(=O)N(c5ccccc5)C(=O)[C@@H]4[C@@H]3C[C@H]2c2cccs2)cc1 was read as CHO-K1 Ca antag 9, M1 ag parental 1 and M1 PAM parental 11.
CCOc1ccc(-c2nc(CSCC(=O)N3CCN(C(=O)c4ccco4)CC3)c(C)o2)cc1 was read as CHO-K1 Ca antag 5, TMEM16A inh inactive, ANO1 activ inactive, NTR1 agonist -2, M1 ag parental 2 and M1 PAM parental -3.
`O=C(O)CNc1nc(NCc2ccc(Cl)cc2)ccc1[N+](=O)[O-]` gave CHO-K1 Ca antag -12, M1 ag parental 1 and M1 PAM parental 7.
O=C(NCC1CCCO1)c1ccccc1OCc1ccc(Cl)cc1 (stereo not given) was read as CHO-K1 Ca antag -4, TMEM16A inh inactive, ANO1 activ inactive, NTR1 agonist 1, M1 ag parental 3 and M1 PAM parental -2.
Cc1ccc2c(c1)-n1c(nc3cc(F)ccc3c1=O)C(Cc1ccc(O)cc1)NC2=O (stereo not given) was read as NTR1 agonist 0.
`Fc1ccc(Nc2nnc(C(F)(F)F)s2)cc1Cl` gave CHO-K1 Ca antag 41*, TMEM16A inh 100*, ANO1 activ -6.8*, NTR1 agonist 6, M1 ag parental 15, M1 PAM parental -22, TMEM16A reconf 49%*, TMEM16A Ca cntr inactive, Parental YFP cnt -1.3 and ClC-1 inh -43.
For O=C1/C(=C/c2cccnc2)Oc2cc(OS(=O)(=O)c3ccc(F)cc3)ccc21 the results were CHO-K1 Ca antag -2, TMEM16A inh inactive, ANO1 activ inactive, NTR1 agonist 31, M1 ag parental 3 and M1 PAM parental -5.
Screening CC(=O)Nc1ccc(OC(F)(F)C(F)C(F)(F)F)c(NC(C)=O)c1 (stereo not given) returned CHO-K1 Ca antag -1, TMEM16A inh 100*, ANO1 activ inactive, NTR1 agonist 0, M1 ag parental 1, M1 PAM parental 18, TMEM16A reconf inactive, TMEM16A Ca cntr inactive, Parental YFP cnt -1.2 and ClC-1 inh -6.
`COc1ccccc1Cc1c(C(C)(C)C)nc2ccc(C)cn12` gave CHO-K1 Ca antag -13, M1 ag parental 0 and M1 PAM parental 12.
For O=C(C=Cc1cccc(O)c1)c1ccccc1O the results were CHO-K1 Ca antag -22, ANO1 activ inactive, M1 ag parental 1 and M1 PAM parental 8.
`Cc1ccc(S(=O)(=O)N2c3ccccc3CC2C)cc1` (stereo not given) gave CHO-K1 Ca antag 16, TMEM16A inh inactive, ANO1 activ inactive, NTR1 agonist 2, M1 ag parental -1 and M1 PAM parental -15.
For COc1ccc(-c2csc(NC(=O)C3CCN(C(=O)c4ccc(F)cc4)CC3)n2)cc1OC the results were CHO-K1 Ca antag 2, TMEM16A inh 100*, ANO1 activ inactive, NTR1 agonist 1, M1 ag parental 10, M1 PAM parental -9, TMEM16A reconf 20%*, TMEM16A Ca cntr inactive, Parental YFP cnt -0.75 and ClC-1 inh -16.
`CC1=C(C(=O)N2CCCCCC2)CC(CC(=O)NCC2CCCCC2)C(=O)N1Cc1ccc(F)cc1` (stereo not given) gave CHO-K1 Ca antag -21, M1 ag parental 0 and M1 PAM parental 2.
Screening CC(=O)Nc1ccc(S(=O)(=O)N2CCN(C(=O)c3ncoc3-c3cccc(F)c3)CC2)cc1 returned CHO-K1 Ca antag -21, TMEM16A inh 100*, ANO1 activ inactive, NTR1 agonist 1, M1 ag parental 5, M1 PAM parental 11, TMEM16A reconf inactive, TMEM16A Ca cntr inactive, Parental YFP cnt -1 and ClC-1 inh -7.
`Cc1ccccc1OCC(=O)N/N=C/c1cc2ccccc2nc1Cl` gave CHO-K1 Ca antag -3, TMEM16A inh 25*, ANO1 activ inactive, NTR1 agonist 15, M1 ag parental 1, M1 PAM parental 12, TMEM16A reconf 20%*, TMEM16A Ca cntr inactive, Parental YFP cnt -1.1 and ClC-1 inh -16.
Screening Cc1nc(CN(C)C(=O)c2cc(COc3ccc4ncccc4c3)on2)cs1 returned CHO-K1 Ca antag 21, TMEM16A inh 100*, ANO1 activ inactive, NTR1 agonist -1, M1 ag parental 14, M1 PAM parental -5, TMEM16A reconf 18%*, TMEM16A Ca cntr inactive, Parental YFP cnt -1 and ClC-1 inh -25.
Screening CCCN(CCC)S(=O)(=O)c1ccc(C(=O)N2CCCc3ccccc32)cc1 returned CHO-K1 Ca antag 5, TMEM16A inh 100*, ANO1 activ inactive, NTR1 agonist 2, M1 ag parental 4, M1 PAM parental 13, TMEM16A reconf inactive, TMEM16A Ca cntr inactive, Parental YFP cnt -1 and ClC-1 inh -12.
COc1ccc(C(=O)c2sc(Nc3ccccc3)nc2C)cc1 was read as CHO-K1 Ca antag -8, TMEM16A inh inactive, ANO1 activ inactive, NTR1 agonist 7, M1 ag parental 1, M1 PAM parental 3, TMEM16A reconf inactive, TMEM16A Ca cntr inactive, Parental YFP cnt -0.96 and ClC-1 inh -14.
Screening O=C(OCc1csc(-c2ccccc2)n1)c1ccc(O)cc1 returned CHO-K1 Ca antag -5, TMEM16A inh 100*, ANO1 activ inactive, NTR1 agonist 3, M1 ag parental 2, M1 PAM parental -5, TMEM16A reconf inactive, TMEM16A Ca cntr inactive, Parental YFP cnt -1.1 and ClC-1 inh -6.
For Cc1ccc(S(=O)(=O)Nc2cc(C(F)(F)F)ccc2N2CCOCC2)cc1 the results were CHO-K1 Ca antag 2, TMEM16A inh inactive, ANO1 activ inactive, NTR1 agonist 4, M1 ag parental -1 and M1 PAM parental 9.
For O=C(NCc1ccncc1)[C@@H]1CCCN1C(=O)[C@H]1CCCN1 the results were CHO-K1 Ca antag -9, M1 ag parental 0 and M1 PAM parental 17.
